Test results published in PubChem BioAssay (EPA / NIEHS).
Where “and” joins values, the source holds several entries; their conditions need not be identical. Equal entries are not always repeated. Inconclusive results are not listed. A structure can be active in one record and inactive in another. Calls of active or inactive are those of the source. The calls were made as follows: active = hit-call score of the fitted dose curve at least 0.9, where 1 is the maximum; inconclusive = response in the unintended direction; inactive = score below 0.9.

Key:
[1] = TOX21_p53_BLA_p2_viability: Viability Assessment in the Tox21 HCT-116 p53 Agonism Beta-lactamase Assay, Phase 2 (AID 2283591);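 also: compound exposure lasted 16 h at 37 °C; actives lower the ATP signal meaning cytotoxicity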
How it was run: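 HCT-116 p53-bla cells (4000/well) rested 5 h at 37C, then received compounds in DMSO (217-fold dilution) for 16 h at 37C, 5% CO2. After the CCF4 read, CellTiter-Glo was added; ATP luminescence was read after 30 min at room temperature.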

[2] = target: Cellular tumor antigen p53 (Homo sapiens) (UniProt P04637); assay: TOX21_p53_BLA_p2_ratio: Tox21 HCT-116 p53 Agonism Beta-lactamase Assay, Ratio, Phase 2 (AID 2283592)
How it was run: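 Plated HCT116 p53-bla cells (4000/well) received compound after 5 h, then 16 h at 37C/5% CO2. CCF4-AM added, 2 h RT. Ratio of 460 to 530 nm emission taken as the p53 reporter signal.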

[3] = TOX21_p53_BLA_p3_viability: Viability Assessment in the Tox21 HCT-116 p53 Agonism Beta-lactamase Assay, Phase 3 (AID 2283593);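 also: cells exposed to compound for 16 h before reading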
How it was run: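 HCT-116 cells (4000/well) rested 5 h at 37C, then got DMSO compounds by pin tool (217-fold dilution) for 16 h at 37C, 5% CO2. After the bla read, CellTiter-Glo was added and luminescence read at 30 min, room temperature.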

[4] = target: Cellular tumor antigen p53 (Homo sapiens) (UniProt P04637); assay: TOX21_p53_BLA_p3_ratio: Tox21 HCT-116 p53 Agonism Beta-lactamase Assay, Ratio, Phase 3 (AID 2283596)
How it was run: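 Cells were seeded at 4000/well, rested 5 h at 37C, then dosed with DMSO compound solutions (217-fold dilution) for 16 h. CCF4-AM substrate was loaded for 2 h at room temperature, and the 460/530 nm emission ratio was fitted for gain of signal versus DMSO.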

[5] = TOX21_p53_BLA_p4_viability: Viability Assessment in the Tox21 HCT-116 p53 Agonism Beta-lactamase Assay, Phase 4 (AID 2283597);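 also: hits lower the luminescence signal meaning cytotoxicity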
How it was run: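 Readout: ATP luminescence (CellTiter-Glo), measured 30 min after reagent addition at RT. The reagent followed a 2 h CCF4-AM incubation, and the cells had been exposed to compound for 16 h at 37C.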

[6] = target: Cellular tumor antigen p53 (Homo sapiens) (UniProt P04637); assay: TOX21_p53_BLA_p5_ratio: Tox21 HCT-116 p53 Agonism Beta-lactamase Assay, Ratio, Phase 5 (AID 2283599)
How it was run: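 HCT-116 cells carrying a p53-inducible beta-lactamase reporter were seeded at 4000 cells/well and dosed after 5 h with compound in DMSO (217-fold dilution). After 16 h at 37C, CCF4-AM substrate was added for 2 h, and the 460/530 nm emission ratio was scored as gain-of-signal versus DMSO.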

[7] = TOX21_p53_BLA_p5_viability: Viability Assessment in the Tox21 HCT-116 p53 Agonism Beta-lactamase Assay, Phase 5 (AID 2283600)
How it was run: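 Workflow: seed 4000 cells per well, wait 5 h, add compounds (DMSO, 217-fold dilution), incubate 16 h, load CCF4-AM 2 h, add CellTiter-Glo, read luminescence after 30 min.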

[8] = target: Cellular tumor antigen p53 (Homo sapiens) (UniProt P04637); assay: TOX21_p53_BLA_p4_ratio: Tox21 HCT-116 p53 Agonism Beta-lactamase Assay, Ratio, Phase 4 (AID 2283601)
How it was run: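 HCT116 cells carrying an inducible beta-lactamase reporter were plated at 4000 cells/well, rested 5 h, then exposed to compounds in DMSO (217-fold dilution) for 16 h at 37C. CCF4-AM substrate was loaded 2 h at room temperature; 460/530 nm emission ratio scored gain-of-signal versus DMSO.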

Measured: AC50

Cellular tumor antigen p53 (Homo sapiens), sequence (P04637 whole entry, looked up): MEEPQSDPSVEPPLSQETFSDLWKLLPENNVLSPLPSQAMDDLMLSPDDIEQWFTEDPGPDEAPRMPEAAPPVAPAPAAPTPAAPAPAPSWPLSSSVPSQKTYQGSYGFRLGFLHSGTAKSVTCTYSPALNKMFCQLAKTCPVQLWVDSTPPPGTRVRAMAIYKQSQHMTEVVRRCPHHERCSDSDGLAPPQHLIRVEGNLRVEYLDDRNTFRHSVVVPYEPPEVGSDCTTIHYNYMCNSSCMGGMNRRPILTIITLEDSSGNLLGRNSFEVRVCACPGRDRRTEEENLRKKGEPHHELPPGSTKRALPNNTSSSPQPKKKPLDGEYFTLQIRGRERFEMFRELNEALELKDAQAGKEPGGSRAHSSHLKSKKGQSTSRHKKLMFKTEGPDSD

C[N+]1(CC2COC(c3ccccc3)(c3ccccc3)O2)CCCCC1 (stereo unspecified)
inactive: [1] | [2] | [3] | [4] | [5]

NC[C@H]1O[C@H](O[C@H]2[C@H](O)[C@@H](O[C@H]3O[C@H](CO)[C@@H](O)[C@H](N)[C@H]3O)[C@H](N)C[C@@H]2N)[C@H](O)[C@@H](O)[C@@H]1O
inactive: [1] | [2] | [3] | [4] | [5] | [7] | [8]
active: [2] 3.79 µM | [6] 3.34 µM

CCC[C@@H]1C[C@@H](C(=O)N[C@@H]([C@H]2O[C@H](SC)[C@H](O)[C@@H](O)[C@H]2O)[C@@H](C)O)N(C)C1
inactive: [1] | [2] | [3] | [4]

NC(=O)NNc1ccccc1
inactive: [1] | [2] | [3] | [4] | [5] | [6] | [7] | [8]
active: [4] 0.000125 µM | [8] 6.08e-05 µM

C=C(CC)C(=O)c1ccc(OCC(=O)O)c(Cl)c1Cl
active: [2] 13.8 µM and 6.46 µM | [4] 50.8 µM and 38.9 µM | [5] 45.8 µM | [6] 24.7 µM | [8] 25.2 µM
inactive: [1] | [3] | [5] | [6] | [7] | [8]

CC(=O)Nc1ccccc1C
not listed: [7] | [8]
inactive: all other assays above

CO[C@H]1C[C@@H]2CC[C@@H](C)[C@@](O)(O2)C(=O)C(=O)N2CCCC[C@H]2C(=O)O[C@H]([C@H](C)C[C@@H]2CC[C@@H](O)[C@H](OC)C2)CC(=O)[C@H](C)/C=C(\C)[C@@H](O)[C@@H](OC)C(=O)[C@H](C)C[C@H](C)\C=C/C=C/C=C/1C
inactive: [2]
active: [1] 18.1 µM and 20.6 µM | [2] 29.7 µM | [3] 33.3 µM and 22.4 µM | [4] 41 µM and 40.8 µM | [5] 17.5 µM and 17.7 µM | [6] 35.1 µM and 34.8 µM | [7] 23.7 µM and 23.9 µM | [8] 21.7 µM and 20.8 µM

O=C(CCN1CCN2CCCC2C1)N1c2ccccc2Sc2ccc(Cl)cc21 (stereo unspecified)
inactive: [1] | [2] | [3]

Cc1c(C)c2c(c(C)c1OC(=O)CCC(=O)O)CC[C@@](C)(CCC[C@H](C)CCC[C@H](C)CCCC(C)C)O2
active: [3] 46.5 µM and 41.2 µM | [4] 67.7 µM
inactive: [1] | [2] | [4] | [5] | [6] | [7] | [8]

CC=CC(=O)CCCC
inactive: [1] | [2] | [3] | [4] | [5]

OCCOCCN1CCN(C(c2ccccc2)c2ccc(Cl)cc2)CC1 (stereo unspecified)
active: [2] 0.000306 µM | [6] 0.000384 µM | [8] 0.000245 µM
inactive: [1] | [2] | [3] | [4] | [5] | [6] | [7] | [8]

Cc1cccc2cccnc12
inactive: [1] | [2] | [3] | [4] | [5]

C=Cc1ccc(S(=O)(=O)O)cc1
inactive: [1] | [2] | [3] | [4] | [5] | [6] | [7] | [8]
active: [5] 46.1 µM

CC(C)(C)CC(C)(C)c1ccc(OCCO)cc1
active: [2] 5.43 µM | [5] 35.6 µM
inactive: [1] | [2] | [3] | [4] | [5] | [6] | [7] | [8]

COc1cc(/C=C/C(=O)O[C@H]2CC[C@]34C[C@]35CC[C@]3(C)[C@@H]([C@H](C)CCC=C(C)C)CC[C@@]3(C)[C@@H]5CC[C@H]4C2(C)C)ccc1O
inactive: [1] | [2] | [3] | [4] | [5] | [6] | [7]
active: [3] 26.8 µM | [4] 23 µM | [6] 13.3 µM | [8] 6.07 µM

CCc1nn(CCCN2CCN(c3cccc(Cl)c3)CC2)c(=O)n1CCOc1ccccc1
inactive: [1] | [2] | [3] | [4] | [6] | [7] | [8]
active: [3] 18.9 µM | [5] 23 µM and 14.9 µM

CN(C)CCCCl
not listed: [7] | [8]
inactive: all other assays above

CCCCCCCCCC(=O)NO
active: [2] 23.1 µM | [8] 24.3 µM
inactive: [1] | [2] | [3] | [4] | [5] | [6] | [7] | [8]

COC(=O)C1=C(C)NC(C)=C(C(=O)OC)C1c1ccccc1[N+](=O)[O-]
active: [3] 38.3 µM
inactive: [1] | [2] | [3] | [4] | [5] | [6] | [7] | [8]

O=S(=O)(O)c1ccc2nc(-c3ccccc3)[nH]c2c1
inactive: [2] | [3] | [4] | [7] | [8]
active: [1] 30.2 µM and 19.9 µM | [3] 15.6 µM | [5] 33.8 µM and 23 µM | [7] 24.8 µM

C[C@@H](O)[C@H]1C(=O)N2C(C(=O)O)=C(SCCN=CN)C[C@H]12
not listed: [7] | [8]
inactive: all other assays above

CC1(C)[C@@H](O)CC[C@]2(C)[C@H]3C(=O)C=C4[C@@H]5C[C@@](C)(C(=O)O)CC[C@]5(C)CC[C@@]4(C)[C@]3(C)CC[C@@H]12
inactive: [1] | [2] | [3] | [4] | [5] | [6] | [7] | [8]
active: [3] 61.4 µM and 22.5 µM | [4] 46.4 µM | [6] 43.1 µM | [7] 30.6 µM and 33.5 µM

CC1=CC[C@H](CC=O)C1(C)C
not listed: [7] | [8]
inactive: all other assays above

Cc1cccc(CN2CCN(C(c3ccccc3)c3ccc(Cl)cc3)CC2)c1 (stereo unspecified)
not listed: [8]
inactive: all other assays above

CCCOC(C(=O)OC1CCN(C)CC1)(c1ccccc1)c1ccccc1
not listed: [8]
inactive: all other assays above

Cc1cc(O)c2c(O)c3c(O)cccc3cc2c1
not listed: [8]
inactive: all other assays above

C[N+]1(C)CCCC(OC(=O)C(O)(c2ccccc2)c2ccccc2)C1 (stereo unspecified)
not listed: [7] | [8]
inactive: all other assays above
